These are literature values, as cited in PubChem BioAssay AID977611.

The whole screen tested about 3,900 compounds, of which about 3,900 (100%) were called active. No cut-off is given here; in the data, nearly all actives have Kd up to about 4200 µM. So high a share suggests a set chosen from earlier hits. The list shows a part of the results. Numbered stars: 1 amine (or outer) side, 2 acyl side, 3 side chain; on linkers, the order of the positions; unused ones are H or OH. Starred links: 1 amine or outer side, 2 acyl side, 3 side chain; linkers in the order of their positions; H or OH if unused. Where a SMILES comes first, the peptide text is derived from it. Non-standard residues stand in square brackets, D forms with d. Square brackets hold non-standard residues; d marks the D form. Residues, ends and D or L forms follow the SMILES beside them. Peptide text beside a SMILES is read from it. [ ]: non-standard residue; d: D form. X1 = O=C([C@H](Cc1ccc(O[P+](O)(O)O)cc1)N[*:1])[*:2]; Thr(P(OH)3+) = C[C@@H](O[P+](O)(O)O)[C@H](N)C(=O)O

The series can be described thus: PubChem AID 977611. Particulars: PDB protein-ligand complexes, literature Kd.

Turning to `CC1=C(SC[C@H](NC(=O)CC[C@H](N)C(=O)O)[C@H](O)NCC(=O)O)C(=O)c2ccccc2C1=O`, the equilibrium dissociation constant (Kd) (commonly the concentration at which binding is half-saturated) (protein: protein yqjG, PDB entry 4g0k) is 4.3 µM (active).
On to `CCCCCCCCCCCCOS(O)(O)O`, for which the Kd (protein: Beta-lactoglobulin, PDB entry 4gny) is 52 µM (active).
In the case of H-MRYGQSPNM-OH, under “protein: Protein HTP-2, PDB entry 4tzn”, the Kd is 0.3 µM (active).
Turning to `CC(=O)N1CCC[C@H]1C(=O)N[C@@H](CC(C)C)C(=O)N[C@@H](Cc1c[n+](C)cn1CCCCCCCCc1ccccc1)C(=O)N[C@@H](CO)C(=O)N[C@H](C(N)=O)[C@@H](C)O[P+](O)(O)O` (Ac-PL[X1]S[Thr(P(OH)3+)]-NH2), the Kd (protein: Serine/threonine-protein kinase PLK1 PBD, PDB entry 4o6w) was 0.003 µM (active).
With H-EPQYEEIPIYL-OH, under “protein: P56 LCK Tyrosine kinase, PDB entry 1lcj”, the Kd was 0.001 µM (active).
In the case of `CC[C@H](C)[C@H](NC(=O)[C@@H](NC(=O)[C@H](CC(C)C)NC(=O)[C@H](CCC(=O)O)NC(=O)[C@H](CCC(=O)O)NC(=O)[C@H](CCC(N)=O)NC(=O)[C@@H]1CCCN1C(=O)[C@H](CC(=O)O)NC(=O)[C@H](CO)NC(=O)CNC(=O)[C@H](Cc1ccc(O)cc1)NC(=O)[C@H](CC(C)C)NC(=O)[C@H](CCC(=O)O)NC(=O)[C@H](C)NC(=O)[C@H](CC(C)C)NC(=O)[C@@H](N)CCSC)[C@@H](C)CC)C(=O)O`, the dissociation constant Kd (protein: mouse Partitioning defective 3 homolog, PDZ 3 domain, PDB entry 2koh) was 6 µM (active).
On to `NCC(=O)N[C@@H](CCCN=C(N)N)C(=O)NCC(=O)N[C@@H](CC(=O)O)C(=O)N[C@@H](CO)C(=O)N1CCC[C@H]1C(=O)O`, for which, where the note is “protein: Integrin alpha 5-beta 1, PDB entry 4wk2”, the dissociation constant Kd was 0.115 µM (active).
For `CC[C@H](C)[C@H](NC(=O)[C@H](CCC(=O)O)NC(=O)[C@H](CC(C)C)NC(=O)[C@@H](NC(=O)[C@H](CC(=O)O)NC(=O)[C@@H]1CCCN1C(=O)[C@H](CC(=O)O)NC(=O)[C@@H](N)CC(N)=O)[C@@H](C)O[P+](O)(O)O)C(=O)N[C@@H](Cc1ccc(O)cc1)C(=O)N[C@@H](CO)C(=O)O` (H-NDPD[Thr(P(OH)3+)]LEIYS-OH), the dissociation constant Kd (protein: Serine/threonine-protein kinase RAD53, PDB entry 2a0t) was 15 µM (active).
As to `O=C1CCN([C@H]2C[C@H](O)[C@@H](CO[P+](O)(O)O)O2)C(=O)N1`, for the setting “protein: Thymidylate synthase, PDB entry 4knz”, the dissociation constant Kd was 8.5 µM (active).
In the case of `CC(C)C[C@H](NC(=O)[C@@H](N)CC(=O)O)C(=O)N[C@@H](Cc1ccc(O[P+](O)(O)O)cc1)C(=O)N[C@@H](CC(=O)O)C(=O)N[C@@H](Cc1ccc(O[P+](O)(O)O)cc1)C(=O)N[C@@H](Cc1ccc(O[P+](O)(O)O)cc1)C(=O)N1CCC[C@H]1C(=O)O`, the dissociation constant Kd (protein: THROMBIN, LIGHT CHAIN & THROMBIN, HEAVY CHAIN, PDB entry 4ch2) was 1.03 µM (active).
In the case of `CC(C)C[C@H](N)C(=O)N[C@@H](Cc1ccc(O[P+](O)(O)O)cc1)C(=O)N[C@@H](CC(=O)O)C(=O)O`, the Kd (protein: THROMBIN, LIGHT CHAIN & THROMBIN, HEAVY CHAIN, PDB entry 4ch8) was 1.03 µM (active).
As to H-NELNNNAP-OH, for the setting “protein: SPRY DOMAIN-CONTAINING SOCS BOX PROTEIN 1, PDB entry 2jk9”, the Kd was 0.15 µM (active).
For the compound `CC[C@H](C)[C@H](NC(=O)[C@H](Cc1ccc(O[P+](O)(O)O)cc1)NC(=O)[C@H](CC(=O)O)NC(=O)[C@@H](N)CC(N)=O)C(=O)N[C@@H](CC(=O)O)C(=O)N[C@@H](CC(N)=O)C(=O)N1CCC[C@H]1C(=O)O` (H-ND[X1]IDNP-OH), for the setting “protein: E3 ubiquitin-protein ligase CBL, PDB entry 3bun”, the Kd was 0.61 µM (active).
